The whole screen tested about 310,000 compounds, of which about 1,200 (0.39%) were called active. No rule for the calls is given here. Not all results are given here. Entries with a potency or affinity are not part of this list.
Each compound was assayed against Large T antigen (Simian virus 40) (UniProt P03070) (assay: SV40 large T antigen inhibitors, biochemical (AID 1903)). Conditions: SV40 large T antigen ATPase/helicase inhibition assay; at 20 µM; active compounds read high.
Chain of Large T antigen (Simian virus 40) (P03070 whole entry, looked up): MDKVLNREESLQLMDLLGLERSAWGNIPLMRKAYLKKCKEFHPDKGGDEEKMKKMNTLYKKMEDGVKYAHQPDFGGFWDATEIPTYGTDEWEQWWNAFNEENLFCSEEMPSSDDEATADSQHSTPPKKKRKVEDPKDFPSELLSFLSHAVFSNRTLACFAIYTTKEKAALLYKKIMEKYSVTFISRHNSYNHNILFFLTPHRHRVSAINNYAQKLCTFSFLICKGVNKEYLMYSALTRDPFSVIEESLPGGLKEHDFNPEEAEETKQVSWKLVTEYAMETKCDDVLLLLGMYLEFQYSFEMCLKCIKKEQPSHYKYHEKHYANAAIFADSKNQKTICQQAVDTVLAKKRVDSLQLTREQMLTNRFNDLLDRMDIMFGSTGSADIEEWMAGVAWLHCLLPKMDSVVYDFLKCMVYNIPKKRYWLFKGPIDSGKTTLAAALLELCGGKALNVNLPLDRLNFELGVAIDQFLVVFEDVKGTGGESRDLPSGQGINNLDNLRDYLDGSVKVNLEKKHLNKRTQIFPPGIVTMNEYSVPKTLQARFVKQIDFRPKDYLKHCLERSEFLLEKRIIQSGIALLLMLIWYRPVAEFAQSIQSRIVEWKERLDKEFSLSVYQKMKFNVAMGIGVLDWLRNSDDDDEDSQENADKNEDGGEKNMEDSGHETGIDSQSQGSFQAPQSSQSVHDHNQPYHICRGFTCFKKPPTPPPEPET

inhibition, inactive:
O=C(Cn1ccc2ccccc2c1=O)NCC(=O)N1CCN(c2ccccc2F)CC1 5.42%
CC(=O)Nc1ccccc1OC(C)C(=O)N1CC(C)CC(C)C1 (stereo unspecified) 2.89%
CCOc1ccc(NC(=O)N2CCC(n3nnc4cc(C)ccc43)CC2)cc1 -5.9%
Cn1c(=O)cc(SCC(=O)Nc2ccccn2)c2ccccc21 18.7%
COC(=O)c1ccccc1NC(=O)N1CCN(S(C)(=O)=O)CC1 5.14%
CCNC(=S)N(CCc1ccccc1C)Cc1cc2cc(OC)c(OC)cc2[nH]c1=O 2.57%
COc1ccc(N(CC(=O)NCc2ccc(F)cc2)C(=O)c2snc(C(N)=O)c2N)cc1OC 5.71%
CSc1ccc(C#N)cc1NC(=O)c1cccnc1Cl 1.02%
C/C(=N\NC(=O)Cn1ccc(C(F)(F)F)n1)c1ccc(N2CCOCC2)cc1 5.06%
COc1ccc(O)c(/C=N\NC(=O)CCn2nnc3ccccc32)c1 9.4%
COc1ccc(/C=N/NC(=O)CCc2c(C)n[nH]c2C)cc1O 33.9%
COc1cc(/C=N/NC(=O)CCn2c3ccccc3c3ccccc32)ccc1O 13.3%
COc1cc(/C=N\NC(=O)Cn2nnc3ccccc32)cc(OC)c1OC 4.84%
COc1ccc(/C=N/NC(=O)CCn2nc(C)cc2C)cc1O 32.7%
COc1ccc(/C=N/NC(=O)Cn2nnc3ccccc32)cc1OC 9.9%
CCOc1cc(/C=N/NC(=O)CCn2nc(C)cc2C)ccc1O 33.9%
COc1ccc(/C=N/NC(=O)CCc2c(C)n[nH]c2C)cc1OC 0.79%
CC1CCCN(C(=O)N2c3ccccc3Sc3ccccc32)C1 (stereo unspecified) 6.24%
CCOC(=O)c1c(-c2ccccc2)csc1NC(=O)c1ccc(S(=O)(=O)N2CCOCC2)cc1 11.2%
C=CCn1c(COc2ccc(Cl)cc2)nnc1SCC(=O)Nc1ccc(S(N)(=O)=O)cc1 -7.84%
COc1cccc2cc(-c3nnc(-c4ccccc4)o3)c(=O)oc12 3.9%
COC(CN(C)C(C(=O)NC1CCCCC1)c1ccccc1)OC (stereo unspecified) -3.44%
Cc1cc(C)cc(NC(=O)Nn2cnnc2)c1 14.3%
CCCCN(Cc1ccccc1)C(=O)CCN1C(=O)C2C3C=CC(C3)C2C1=O (stereo unspecified) 8.63%
Cc1cc([N+](=O)[O-])ccc1NC(=O)c1cncc(Br)c1 12.5%
COC(=O)c1ccc(S(=O)(=O)c2ccc(Cl)cc2)c(N)c1 13.4%
COC(=O)c1ccc(C(=O)NC2CCSc3ccccc32)cc1 (stereo unspecified) 6.81%
CC(C)CCN1CCN=C1Nc1ccccc1 0.58%
Cn1c(SCc2ccc([N+](=O)[O-])cc2)nc2c(c1=O)SCC2 3.17%
c1ccc2sc(N3CCOCC3)nc2c1 20.2%
CC(C)c1ccc2nc(N)sc2c1 8.35%
Nc1nc2ccc(S(=O)(=O)c3ccc4nc(N)sc4c3)cc2s1 10.5%
Fc1ccc2nc(N3CCOCC3)sc2c1 -1.3%
CC(Sc1nc2c(c(=O)[nH]1)CCCC2)C(=O)Nc1ccccc1C#N (stereo unspecified) 6.43%
O=C(N/N=C/c1cnc(N2CCOCC2)s1)c1ccccc1 11.5%
O=C(COc1ccccc1)NCC(=O)NC1=NCCS1 3.88%
COc1cc(/C=C/C(=O)OCC(=O)NC2CCS(=O)(=O)C2)ccc1O (stereo unspecified) 34%
COc1cc(/C=C/C(=O)OCC(=O)N(C)C2CCS(=O)(=O)C2)ccc1OC(F)F (stereo unspecified) -1.47%
Cc1ccc(NC(=O)CN(C)S(=O)(=O)c2ccc3[nH]c(=O)oc3c2)c(C)c1 10.9%
CC1CC(C)CN(CC(=O)N2CCc3[nH]c4ccccc4c3C2)C1 (stereo unspecified) -3.87%
Cc1ccc(/C=C2/SC(=S)N(C3CCCCC3)C2=O)o1 31.8%
O=C1/C(=C/c2ccco2)SC(=S)N1C1CCS(=O)(=O)C1 (stereo unspecified) 33.6%
O=C1/C(=C\c2ccco2)SC(=S)N1C1CCS(=O)(=O)C1 (stereo unspecified) 22.2%
Cc1ccc(/C=C2\SC(=S)N(C3CCS(=O)(=O)C3)C2=O)o1 (stereo unspecified) 9.87%
COc1ccc(C2C(C(=O)Nc3ccc(OC)c(OC)c3)c3ccccc3C(=O)N2C)cc1 (stereo unspecified) 5.35%
CCOC(=O)c1ccc(NC(=O)CN2CCN(Cc3ccccc3)CC2)cc1 -0.24%
O=C1NC(=O)/C(=C\c2cn(Cc3ccccc3F)c3ccccc23)N1 8.29%
C/C(=N\NC(=O)Cc1ccc(F)cc1)c1ccc(O)cc1 36.9%
C/C(=N\NC(=O)CCc1c(C)n[nH]c1C)c1ccc([N+](=O)[O-])cc1 3.31%
COc1ccc(C(=O)N/N=C(\C)Cn2nc([N+](=O)[O-])cc2C)cc1 8.1%
COc1cc(C(=O)N/N=C(\C)c2ccc(NC(=O)Cc3ccccc3)cc2)ccc1O 37.2%
C/C(Cn1nc([N+](=O)[O-])cc1C)=N\NC(=O)c1ccc(C(C)(C)C)cc1 9.13%
COc1cc(/C(C)=N/NC(=O)CN2CCN(S(=O)(=O)c3ccc(C)cc3)CC2)ccc1O 20.9%
COc1ccc(-c2noc(Cc3ccccc3OC)n2)cc1 5.97%
CCOc1ccccc1C(=O)NCC(=O)N(C)Cc1cccnc1 0.45%
CC1CCc2cc(F)ccc2N1C(=O)c1cc2nc(-c3ccco3)cc(C(F)(F)F)n2n1 (stereo unspecified) 0.153%
O=c1oc2c(-c3cccc(F)c3)cc(O)cc2s1 6.75%
Cc1ccc(-c2cc(O)cc3sc(=O)oc23)cc1C 9.82%
Cc1cc(NC(=O)CSc2nnc3c(C)cc4ccccc4n23)no1 23.4%
CCc1cccc(C)c1NC(=O)CCCSc1nc2ccccc2s1 3.33%
COc1ccccc1-n1c(CNc2ccc(F)cc2)nnc1SCC(=O)Nc1cc(C)on1 25.1%
COc1ccc(NCc2nnc(SCC(=O)Nc3ccc(OC)cc3)n2C)cc1 9.42%
CCOc1ccc(NCc2nnc(SCC(=O)Nc3cc(C)on3)n2-c2ccccc2OC)cc1 15.1%
COc1ccc(NCc2nnc(SCC(=O)c3ccc(OC)cc3)n2C)cc1 21.2%
CS(=O)(=O)N1CCc2cc(S(=O)(=O)N3CCCCC3)ccc21 11.4%
COc1ccc(C(C)=O)cc1COc1ccc(Cl)cc1Cl 1.32%
Cc1ccc(S(=O)(=O)N(CC(=O)Nc2cccnc2)c2cccc(Br)c2)cc1 14.9%
Cc1cc(C)nc(Nc2ccc(O)cc2)n1 45.6%
Oc1ccc(Nc2nc3ccccc3nc2Nc2ccc(O)cc2)cc1 35%
Oc1ccc(Nc2nnc(-c3ccc(O)cc3)c3ccccc23)cc1 20.3%
Cc1cc(C)nc(Nc2ccc(C(=O)O)cc2)n1 3.63%
O=C(OC1CCCCC1=O)c1cccc(S(=O)(=O)N2CCOCC2)c1 (stereo unspecified) 1.22%
CC(=O)Nc1cccc(-c2csc(NCc3ccco3)n2)c1 13.3%
CCOC(=O)C1=C(C)Nc2nc(C)nn2C1c1cc(OC)ccc1OC (stereo unspecified) 5.76%
Nc1cccc2c3c(oc12)CCCC3 4.56%
O=C(Nc1ccc(-c2ccc3nncn3n2)cc1)C1CCCC1 0.86%
CCC(C)N(C(=O)COC(=O)c1ccccc1SCC(=O)N1CCCC1)C1CCS(=O)(=O)C1 (stereo unspecified) 1.39%
c1ccc(Cn2nnnc2CN2CCN(c3ncccn3)CC2)cc1 0.78%
CCCc1cc(C(N)=O)c(NC(=O)c2cc(C)on2)s1 8.78%
Cc1csc(C(=O)NCC(=O)NNC(=O)c2cccc(Cl)c2)c1 0.72%
CCn1nc(C(=O)Nc2nc3ccc(C)cc3s2)c2ccccc2c1=O 0.39%
COc1cc(/C=N/NC(=O)CC(=O)NC2CCCCC2)ccc1O 26.4%
COc1cc(/C=N/NC(=O)NC2CCCCC2)cc(OC)c1O 31.1%
COc1cc(/C=N/NC(=O)C2c3ccccc3Oc3ccccc32)ccc1O 13.3%
COc1cc(/C=N/NC(=O)NC23CC4CC(CC(C4)C2)C3)ccc1O 26.5%
COc1ccc(C(CNC(=O)c2ccc(S(=O)(=O)Nc3ccc(F)cc3)cc2)N(C)C)cc1 (stereo unspecified) -1%
CC(=O)Nc1ccc(S(=O)(=O)NCCC(=O)OCC(=O)N2CCN(C(=O)c3ccco3)CC2)cc1 2.76%
COc1ccc(OC)c(-c2csc3nnc(SCC(=O)Nc4ccc(NC(C)=O)cc4)n23)c1 3.77%
C=CCC(C(=O)NC(C)c1ccccc1)C(=O)NC(C)c1ccccc1 (stereo unspecified) 0.99%
CCOc1cc(NC(=O)c2ccccn2)c(OCC)cc1NC(=O)c1ccccc1 8.84%
CCOc1cc(N2C(=O)CC3CS(=O)(=O)CC32)c(OCC)cc1NC(=O)c1ccccc1 (stereo unspecified) -8.08%
CCCSc1nnc(N)s1 14.6%
CCN1C(=O)c2ccccc2Sc2ccc(C(=O)NCCC(C)C)cc21 18.1%
CCOC(=O)C1CCCN(S(=O)(=O)Cc2ccc(Cl)cc2)C1 (stereo unspecified) 5.43%
NNC(=O)C(=O)Nc1ccc(Cl)c(Cl)c1 4.78%
Cc1ccc(NC(=O)C(=O)NN)cc1 4.15%

From PubChem BioAssay AID1903 (Southern Research Specialized Biocontainment Screening …, 2009)
